The other results are listed elsewhere or left out. The source made the active and inactive calls. Rule as the data show it, unless noted: active = inhibition above about 30%; inactive = the rest.
Legend:
[1] = target: Nuclear receptor coactivator 3 (Homo sapiens) (UniProt Q9Y6Q9); assay: NCOA3 GAL4-fusion reporter inhibition – cell-based, luminescence, quadruplicate, confirmation (AID 588792;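 active = mean inhibition over 43.08%, the solvent-only control mean plus 3 SD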;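 also: 0% = DMSO treated cells and 100% = gossypol at 36 µM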); settings: HEK293 GAL4-SRC3 luciferase reporter, at 3.6 µM, stronger effect = higher value
Chain of Nuclear receptor coactivator 3 (Homo sapiens) (Q9Y6Q9 whole entry, looked up, the tested form may be a part): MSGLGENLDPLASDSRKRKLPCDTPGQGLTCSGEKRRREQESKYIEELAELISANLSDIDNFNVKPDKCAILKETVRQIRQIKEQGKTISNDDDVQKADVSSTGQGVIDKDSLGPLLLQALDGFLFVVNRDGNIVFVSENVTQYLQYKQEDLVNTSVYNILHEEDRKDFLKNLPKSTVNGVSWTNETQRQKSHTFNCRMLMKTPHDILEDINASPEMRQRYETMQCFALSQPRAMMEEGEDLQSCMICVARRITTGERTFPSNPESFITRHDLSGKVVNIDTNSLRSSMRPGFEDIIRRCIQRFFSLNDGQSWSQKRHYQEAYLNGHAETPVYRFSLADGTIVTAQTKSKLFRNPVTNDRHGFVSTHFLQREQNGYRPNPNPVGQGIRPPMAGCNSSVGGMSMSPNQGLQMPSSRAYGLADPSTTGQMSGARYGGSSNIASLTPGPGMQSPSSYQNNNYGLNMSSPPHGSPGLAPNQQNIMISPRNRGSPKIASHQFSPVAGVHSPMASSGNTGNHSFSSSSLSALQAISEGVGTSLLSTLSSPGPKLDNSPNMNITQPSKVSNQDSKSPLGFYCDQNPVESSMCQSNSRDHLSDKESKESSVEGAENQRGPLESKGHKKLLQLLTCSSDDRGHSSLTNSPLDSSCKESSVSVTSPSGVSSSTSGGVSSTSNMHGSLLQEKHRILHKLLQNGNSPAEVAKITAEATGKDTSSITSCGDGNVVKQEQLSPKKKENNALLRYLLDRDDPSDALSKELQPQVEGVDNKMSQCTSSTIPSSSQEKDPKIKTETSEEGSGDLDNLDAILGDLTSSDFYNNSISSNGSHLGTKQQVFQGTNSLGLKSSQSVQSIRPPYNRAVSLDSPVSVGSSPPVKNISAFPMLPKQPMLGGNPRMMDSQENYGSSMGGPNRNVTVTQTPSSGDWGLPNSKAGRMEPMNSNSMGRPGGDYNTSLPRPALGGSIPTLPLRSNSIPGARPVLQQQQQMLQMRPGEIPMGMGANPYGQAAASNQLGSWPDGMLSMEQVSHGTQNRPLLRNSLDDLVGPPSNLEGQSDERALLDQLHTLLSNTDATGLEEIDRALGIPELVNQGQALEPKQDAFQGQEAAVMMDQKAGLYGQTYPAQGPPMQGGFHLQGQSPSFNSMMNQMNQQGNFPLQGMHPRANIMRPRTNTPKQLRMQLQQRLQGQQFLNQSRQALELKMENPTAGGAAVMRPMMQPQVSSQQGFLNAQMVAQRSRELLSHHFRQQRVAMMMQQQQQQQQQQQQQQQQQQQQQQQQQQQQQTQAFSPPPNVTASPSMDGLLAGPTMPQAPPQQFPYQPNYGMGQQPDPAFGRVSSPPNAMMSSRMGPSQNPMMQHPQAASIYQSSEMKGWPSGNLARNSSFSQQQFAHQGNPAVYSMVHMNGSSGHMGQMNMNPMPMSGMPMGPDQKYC

[2] = test system: transactivating tegument protein VP16 (Human herpesvirus 1), Gal4-VP16 luciferase reporter; assay: repression of VP16-driven luciferase reporter – cell-based, luminescence, high throughput, counter-screen for SRC3 inhibitor project (AID 588794); settings: mammalian cells, at 3.6 µM, stronger effect = higher value
[3] = target: Photoreceptor-specific nuclear receptor (Homo sapiens) (UniProt Q9Y5X4); assay: retest of NR2E3-NCOR disrupting agonists – cell-based, luminescence, CHO-S two-hybrid, confirmation (AID 624378;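 active = average inhibition above a cutoff equal to the mean inhibition of all tested compounds plus one SD, cut at about 70% in these data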;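 also: 0% = DMSO in NR2E3 cells and 100% = DMSO in cells lacking NR2E3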); settings: CHO-S mammalian two-hybrid NR2E3-NCOR, luciferase luminescence; at 3.98 µM; stronger effect = higher value
Chain of Photoreceptor-specific nuclear receptor (Homo sapiens) (Q9Y5X4 whole entry, looked up): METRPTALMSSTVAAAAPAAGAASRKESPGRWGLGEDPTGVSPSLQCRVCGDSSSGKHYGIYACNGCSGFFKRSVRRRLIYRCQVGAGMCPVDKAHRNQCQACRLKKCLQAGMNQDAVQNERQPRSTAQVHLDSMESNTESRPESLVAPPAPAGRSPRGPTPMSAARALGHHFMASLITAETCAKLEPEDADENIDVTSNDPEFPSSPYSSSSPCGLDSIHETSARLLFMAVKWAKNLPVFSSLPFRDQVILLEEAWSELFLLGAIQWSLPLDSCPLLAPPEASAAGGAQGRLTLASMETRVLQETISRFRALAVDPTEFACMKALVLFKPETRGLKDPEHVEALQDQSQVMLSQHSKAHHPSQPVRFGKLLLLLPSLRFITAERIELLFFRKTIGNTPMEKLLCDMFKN

[4] = nonselective effects on VP16 transactivation – cell-based, luminescence, CHO-S, high throughput, counter-screen for NR2E3 agonist project, confirmation (AID 624379;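 active = mean inhibition above a cutoff equal to the average over all tested compounds plus one standard deviation, cut at about 70% in these data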;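 also: 0% = DMSO with VP16-transfected cells and 100% = DMSO with cells lacking VP16; higher means less reporter light so more repression of VP16 activity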); settings: CHO-S GAL4-VP16 luciferase reporter, at 3.98 µM, stronger effect = higher value
[5] = StAR promoter reporter inhibitors, counter-screen for LRH-1 inverse agonist project, cell-based, luminescence, high throughput (AID 651611; in the data active = inhibition above about 28%); settings: StAR promoter luciferase reporter counterscreen, at 3.6 µM, stronger effect = higher value
[6] = target: Nuclear receptor subfamily 5 group A member 2 (Homo sapiens) (UniProt O00482); assay: NR5A2 activity suppression in reporter cells – cell-based, luminescence, confirmation (AID 651613; in the data active = inhibition above about 42%;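 also: HEK293T cells co-transfected with LRH-1 and StAR promoter luciferase reporter; 0% = vehicle wells and 100% = parental cells lacking receptor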); settings: cell-based LRH-1 luciferase reporter, inverse agonism; at 3.6 µM; stronger effect = higher value
Chain of Nuclear receptor subfamily 5 group A member 2 (Homo sapiens) (O00482 whole entry, looked up): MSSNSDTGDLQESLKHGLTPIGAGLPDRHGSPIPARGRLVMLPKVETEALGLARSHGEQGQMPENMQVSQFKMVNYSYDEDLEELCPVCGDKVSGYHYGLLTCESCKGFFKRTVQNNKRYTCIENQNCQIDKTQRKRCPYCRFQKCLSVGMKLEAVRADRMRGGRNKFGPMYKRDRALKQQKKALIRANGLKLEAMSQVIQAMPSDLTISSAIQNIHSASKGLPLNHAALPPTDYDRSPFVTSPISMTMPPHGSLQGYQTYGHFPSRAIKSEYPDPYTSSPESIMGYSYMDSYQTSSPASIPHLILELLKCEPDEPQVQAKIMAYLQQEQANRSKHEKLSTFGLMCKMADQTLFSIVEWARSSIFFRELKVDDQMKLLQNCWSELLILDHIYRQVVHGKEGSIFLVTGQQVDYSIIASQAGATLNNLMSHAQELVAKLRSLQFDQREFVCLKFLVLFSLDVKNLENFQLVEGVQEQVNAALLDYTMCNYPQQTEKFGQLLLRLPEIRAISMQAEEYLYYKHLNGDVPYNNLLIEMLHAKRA

[7] = target: Steroidogenic factor 1 (Homo sapiens) (UniProt Q13285); assay: inverse agonism at SF1 nuclear receptor – cell-based, luminescence, high throughput, counter-screen for LRH-1 inverse agonist project (AID 651614; in the data active = inhibition above about 44%;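 also: cells cotransfected with StAR promoter reporter and SF1 expression vector; 0% = vehicle on cells with receptor and 100% = vehicle on cells lacking receptor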); settings: cell-based SF1 luciferase reporter, at 3.6 µM, stronger effect = higher value
Chain of Steroidogenic factor 1 (Homo sapiens) (Q13285 whole entry, looked up, the tested form may be a part): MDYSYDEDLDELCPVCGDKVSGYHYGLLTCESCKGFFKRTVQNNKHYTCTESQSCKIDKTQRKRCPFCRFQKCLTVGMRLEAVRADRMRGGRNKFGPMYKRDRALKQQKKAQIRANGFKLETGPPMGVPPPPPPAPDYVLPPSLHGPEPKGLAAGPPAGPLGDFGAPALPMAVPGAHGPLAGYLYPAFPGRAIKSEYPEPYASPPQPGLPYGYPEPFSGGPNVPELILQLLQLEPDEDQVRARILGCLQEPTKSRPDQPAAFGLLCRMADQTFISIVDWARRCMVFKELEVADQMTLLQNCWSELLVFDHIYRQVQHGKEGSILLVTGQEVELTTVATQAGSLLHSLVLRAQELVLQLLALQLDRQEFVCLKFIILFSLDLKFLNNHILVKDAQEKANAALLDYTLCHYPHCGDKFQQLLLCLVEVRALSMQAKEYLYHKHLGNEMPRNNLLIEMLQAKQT

[8] = compounds suppressing VP16-driven luciferase signal – cell-based, luminescence, high throughput, counter-screen for LRH-1 inverse agonist project (AID 651615; in the data active = inhibition above about 33%); settings: Gal4-VP16 luciferase reporter cells, at 3.6 µM, stronger effect = higher value
[9] = target: Nuclear receptor coactivator 1 (Homo sapiens) (UniProt Q15788); assay: NCOA1 GAL4-fusion reporter inhibition – cell-based, luminescence, quadruplicate, confirmation (AID 588820;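 active = mean inhibition above 46.68%, the untreated control wells mean plus 3 SD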;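 also: 0% = DMSO wells and 100% = gossypol 36 µM treated wells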); settings: HEK293 GAL4-SRC1 luciferase reporter, at 3.6 µM, stronger effect = higher value
Chain of Nuclear receptor coactivator 1 (Homo sapiens) (Q15788 whole entry, looked up, the tested form may be a part): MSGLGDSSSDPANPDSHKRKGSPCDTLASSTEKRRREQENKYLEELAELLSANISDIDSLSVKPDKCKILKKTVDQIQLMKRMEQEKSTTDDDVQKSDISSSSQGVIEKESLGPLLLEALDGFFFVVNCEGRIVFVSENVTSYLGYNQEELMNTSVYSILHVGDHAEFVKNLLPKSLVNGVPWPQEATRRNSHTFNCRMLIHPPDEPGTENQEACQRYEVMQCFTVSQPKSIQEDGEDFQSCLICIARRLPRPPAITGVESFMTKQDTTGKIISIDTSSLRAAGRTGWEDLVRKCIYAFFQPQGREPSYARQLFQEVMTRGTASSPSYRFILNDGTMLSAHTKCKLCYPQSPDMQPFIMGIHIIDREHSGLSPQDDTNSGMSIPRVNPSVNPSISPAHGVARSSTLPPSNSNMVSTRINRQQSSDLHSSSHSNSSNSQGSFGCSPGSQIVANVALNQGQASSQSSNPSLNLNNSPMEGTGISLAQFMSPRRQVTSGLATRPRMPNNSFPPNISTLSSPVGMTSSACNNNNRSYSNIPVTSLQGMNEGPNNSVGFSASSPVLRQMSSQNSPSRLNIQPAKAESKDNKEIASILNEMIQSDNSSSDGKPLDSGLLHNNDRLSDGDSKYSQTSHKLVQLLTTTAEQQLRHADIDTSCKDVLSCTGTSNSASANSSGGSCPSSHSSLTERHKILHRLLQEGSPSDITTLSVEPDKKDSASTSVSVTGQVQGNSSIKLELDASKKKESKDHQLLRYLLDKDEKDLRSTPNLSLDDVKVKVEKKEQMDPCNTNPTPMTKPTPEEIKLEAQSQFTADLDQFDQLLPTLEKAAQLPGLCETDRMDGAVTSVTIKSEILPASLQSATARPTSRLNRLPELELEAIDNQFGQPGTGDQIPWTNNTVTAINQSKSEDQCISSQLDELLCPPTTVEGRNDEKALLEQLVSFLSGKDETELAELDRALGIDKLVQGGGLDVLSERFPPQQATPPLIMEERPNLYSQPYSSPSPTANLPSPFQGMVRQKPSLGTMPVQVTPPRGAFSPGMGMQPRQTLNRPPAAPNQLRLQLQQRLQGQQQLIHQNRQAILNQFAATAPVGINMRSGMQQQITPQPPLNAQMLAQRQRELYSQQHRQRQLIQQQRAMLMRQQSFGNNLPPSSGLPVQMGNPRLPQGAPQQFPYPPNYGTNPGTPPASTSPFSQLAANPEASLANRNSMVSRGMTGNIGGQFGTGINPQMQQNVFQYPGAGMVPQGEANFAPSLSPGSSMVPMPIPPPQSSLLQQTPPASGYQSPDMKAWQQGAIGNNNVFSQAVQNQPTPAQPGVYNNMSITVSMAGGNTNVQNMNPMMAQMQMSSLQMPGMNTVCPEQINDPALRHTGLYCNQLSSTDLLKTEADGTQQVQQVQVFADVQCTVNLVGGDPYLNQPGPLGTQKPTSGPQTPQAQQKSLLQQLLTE

[10] = repression of VP16-driven luciferase reporter – cell-based, luminescence, high throughput, counter-screen for SRC1 inhibitor project (AID 588824; in the data active = inhibition above about 25%); settings: cell-based VP16 transactivation luciferase luminescence; at 3.6 µM; stronger effect = higher value
[11] = VP16-driven transactivation reporter suppression – cell-based, luminescence, HEK293, counter-screen for COUP-TFII antagonist project (AID 687007; in the data active = inhibition above about 13%); settings: HEK293 Gal4-VP16 luciferase reporter, at 8.5 µM, stronger effect = higher value
[12] = target: COUP transcription factor 2 (Homo sapiens) (UniProt P24468); assay: retest of COUP-TFII reporter suppressors – cell-based, luciferase reporter, HEK293, triplicate, confirmation (AID 687008;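 active = mean inhibition over three repeats above a set limit taken from the earlier primary screen, cut at about 38% in these data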;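 also: 100% = cells given the luciferase reporter alone without the COUP-TF2 vector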); settings: HEK293 NGFI-A luciferase reporter, luminescence; at 8.5 µM; stronger effect = higher value
Chain of COUP transcription factor 2 (Homo sapiens) (P24468 whole entry, looked up): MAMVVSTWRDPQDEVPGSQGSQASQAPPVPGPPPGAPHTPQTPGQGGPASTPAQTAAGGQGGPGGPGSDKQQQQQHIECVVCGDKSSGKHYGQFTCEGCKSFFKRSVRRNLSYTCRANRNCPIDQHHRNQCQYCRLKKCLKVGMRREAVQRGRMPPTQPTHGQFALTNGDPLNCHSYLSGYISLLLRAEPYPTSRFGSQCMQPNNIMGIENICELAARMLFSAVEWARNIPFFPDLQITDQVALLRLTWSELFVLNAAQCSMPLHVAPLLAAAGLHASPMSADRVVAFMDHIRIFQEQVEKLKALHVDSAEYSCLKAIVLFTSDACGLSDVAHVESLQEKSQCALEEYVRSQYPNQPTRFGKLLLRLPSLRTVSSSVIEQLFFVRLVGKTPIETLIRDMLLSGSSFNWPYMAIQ

[13] = test system: transactivating tegument protein VP16 (Human herpesvirus 1); assay: compounds suppressing VP16-driven luciferase signal – cell-based, luminescence, single concentration, counter-screen for SRC2 inhibitor project (AID 652007; in the data active = inhibition above about 36%); settings: cell-based VP16 transactivation luciferase reporter, at 8.9 µM, stronger effect = higher value
[14] = target: Nuclear receptor coactivator 2 (Homo sapiens) (UniProt Q15596); assay: inhibition of GAL4-SRC2 driven luciferase expression – cell-based, luminescence, HEK293, triplicate, confirmation (AID 652008;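 active = mean inhibition above 46.5%, the solvent-only control mean plus 3 SD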;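 also: 0% = DMSO-treated cells and 100% = Gossypol at 36 µM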); settings: HEK293 GAL4-SRC2 luciferase reporter, at 8.9 µM, stronger effect = higher value

Measured: inhibition

CC(C)(C)Nc1nc(-c2ccccn2)nc2ccccc12
active: [2] 43.1% | [3] 99.2% | [5] 69.1% | [6] 85.6% | [7] 84.7% | [8] 63.9%
inactive: [1] 35% | [4] 49.7%

CC(=O)Nc1ccc(-c2csc(NC(=O)Nc3ccccc3)n2)cc1
inactive: [1] 4.6% | [2] -0.97% | [9] -38.2% | [10] -3.98% | [11] -18.8% | [12] 35.7%

COc1cc(/C=N/NC(N)=S)cc(Br)c1OCc1ccccc1F
active: [1] 54.7% | [5] 33.5% | [6] 74.1% | [7] 70.8% | [8] 40.5%
inactive: [2] 14.2%

Cc1nnsc1S(=O)c1ccc(Cl)c(Cl)c1 (configuration not stated)
active: [6] 64.4% | [7] 66.4%
inactive: [1] 34.3% | [2] 9.36% | [5] 25.5% | [8] 20.8%

c1ccc(-c2csc3ncnc(NCC4COc5ccccc5O4)c23)cc1 (configuration not stated)
inactive: [1] 8.5%
active: [2] 53% | [5] 34.8% | [6] 57.8% | [7] 62.5% | [8] 60.4%

CCN(C(C)=O)c1cnc(C=NNC(N)=S)c2ccccc12
active: [5] 78.7% | [6] 75.7% | [7] 69.5% | [8] 69.3%
inactive: [1] 39.5% | [2] 29.1%

O=C(Nc1sc2c(c1C(=O)O)CCCCC2)c1ccccc1
active: [6] 57% | [7] 59% | [8] 53.1%
inactive: [1] -1.12% | [2] 24.2% | [5] 1.22%

CCOc1ccc(-c2c[n+]3c(n2-c2ccccc2)CCCCC3)cc1
inactive: [1] 28.4% | [5] 22.6%
active: [2] 43.8% | [6] 94.5% | [7] 69.1% | [8] 66.9%

CCCCCCCCCCCCCCCCn1cc[n+](C)c1
active: [2] 31.6% | [5] 36% | [6] 65.5% | [7] 70.5% | [8] 64.4%
inactive: [1] 5.39%

COc1cc(N(C)C)ccc1C=c1c2ccccc2n2c1cc(-c1ccccc1)[n+]2C
active: [1] 57.7% | [2] 67.2% | [5] 56.9% | [6] 109% | [7] 87.4% | [8] 92.5%

O=C(Nc1ccc(S(=O)(=O)Nc2ccccc2)cc1)c1ccc(CN2CCOCC2)cc1
inactive: [1] 9.71% | [5] 21.8%
active: [2] 36% | [6] 56.4% | [7] 57.4% | [8] 57.6%

Cc1sc(NC(=O)c2ccco2)c(C(c2cccnc2)N2CCN(c3ccc(F)cc3)CC2)c1C (configuration not stated)
inactive: [1] 19.5% | [5] 24.4%
active: [2] 31.9% | [6] 61.9% | [7] 60.2% | [8] 53.9%

Cc1ccc(C(=O)Nc2sc3c(c2C(=O)O)CCCC3)o1
inactive: [1] 17.1%
active: [2] 40% | [5] 32.5% | [6] 75.9% | [7] 78.6% | [8] 61.7%

CCOc1ccc(-n2c(-c3ccc(Br)cc3)c[n+]3c2CCCCC3)cc1
active: [6] 104% | [7] 60.1% | [8] 67.5%
inactive: [1] 26.1% | [2] 24.1% | [5] 22.8%

COc1ccc(-n2c(-c3ccc(Cl)cc3)c[n+]3c2CCc2ccccc2-3)cc1
active: [2] 45.2% | [5] 30.1% | [6] 79.2% | [7] 69.1% | [8] 70.5%
inactive: [1] 16.3%

COc1ccc(-c2c[n+](CC(=O)OC3CC(C)CCC3C(C)C)c3n2CCC3)cc1 (configuration not stated)
inactive: [1] 22.9% | [5] 20.9%
active: [2] 42.1% | [6] 95.2% | [7] 62.6% | [8] 56.7%

COC(=O)c1ccc(COC(=O)c2[nH]c(C)c(C(C)=O)c2C)o1
active: [6] 54.4% | [8] 41%
inactive: [1] 19.6% | [2] 15.9% | [5] 12.8% | [7] 38.7%

CC(=NNC(=S)N1CCCC1)c1ccccn1
active: [1] 54.1% | [2] 64.5% | [10] 66.4%

CCC(C)(C)c1ccc(OCCCC[n+]2ccccc2)c(C(C)(C)CC)c1
inactive: [1] 26.1% | [5] 16.3%
active: [2] 37.4% | [6] 64% | [7] 55.6% | [8] 60.8%

C=CCC1(CC=C)CCCN1C(=O)c1cc(COc2ccc(-n3cncn3)cc2)on1
inactive: [1] 5.51% | [11] -1.01%
active: [2] 30.2% | [3] 97.4% | [4] 86.5% | [12] 49.6%

CCCCC(=O)NC(c1ccc(OC)cc1)c1ccc2cccnc2c1O (configuration not stated)
inactive: [1] 28.5% | [2] 14.8% | [5] 8.78% | [6] 17.3% | [7] 18.6% | [8] 27%

COc1ccc(-c2cn(-c3ccccc3)c3[n+]2CCS3)cc1
inactive: [1] 15.7% | [5] 18.2%
active: [2] 35.4% | [6] 61.1% | [7] 60.6% | [8] 45.1%

Nc1cc(Cc2ccccc2)ccc1O
inactive: [1] -9.82% | [2] -12.4% | [5] 9.01% | [6] 25.7% | [7] 33.2% | [8] -10.3%

O=C(OC12CC3CC(CC(C3)C1)C2)c1ccc(NCc2cc(O)ccc2O)cc1
active: [1] 89.3% | [2] 59.6% | [3] 78.1% | [5] 66.5% | [6] 82.9% | [7] 80.2% | [8] 86% | [13] 95.5% | [14] 96.4% | [11] 79.4% | [12] 103%
inactive: [4] 18.6%

O=c1oc2ccccc2cc1-c1cn(-c2ccccc2)c(=S)[nH]1
inactive: [1] 11% | [2] 23.1% | [9] -68.1% | [10] -22.7%
active: [11] 46.9% | [12] 60.8%

Clc1ccc(C2=Nn3c(nnc3-c3n[nH]c4c3CCC4)SC2)cc1
active: [5] 61.5% | [6] 46.5% | [7] 66.8%
inactive: [1] 28.4% | [2] -31.7% | [8] -54.9%

O=C(Nc1ccccc1)Nc1cc(OCC(F)(F)F)cc(OCC(F)(F)F)c1
inactive: [1] 21.7% | [2] 20.5% | [5] 22.9%
active: [6] 71.3% | [7] 54.7% | [8] 54.3%

O=C(Nc1ccc(F)cc1)Nc1cc(OCC(F)(F)F)cc(OCC(F)(F)F)c1
active: [2] 29.6% | [5] 53.8% | [6] 98.5% | [7] 75.6% | [8] 78%
inactive: [1] 17%

CCN1/C(=C\c2ccc3cc(C)ccc3[n+]2CC)Sc2cc(C)c(C)cc21
inactive: [1] 34.9%
active: [2] 57.5% | [5] 32.8% | [6] 82.5% | [7] 72.8% | [8] 65.6%

Cc1cc(Br)c(OCc2ccc(C(=O)N/N=C/c3ccc[nH]3)cc2)c(Br)c1
active: [1] 51.8% | [2] 71.7% | [5] 76.5% | [6] 101% | [7] 88.5% | [8] 85.5%

CCOC(=O)c1c2c(n(-c3ccc(OC)cc3)c1C)C(=O)C(=O)c1ccccc1-2
active: [1] 45.9% | [2] 33.8% | [5] 63% | [6] 66.5% | [7] 63.8% | [8] 50.3%

Brc1ccc(C2=Nn3c(nnc3-c3n[nH]c4c3CCC4)SC2)cc1
inactive: [1] 26% | [2] -11.4% | [8] -33.2%
active: [5] 50.6% | [6] 49% | [7] 51%

CCC1C/C(=C\c2cccnc2)C(=O)/C(=C/c2cccnc2)C1 (configuration not stated)
inactive: [1] 15.6%
active: [2] 78.6% | [5] 60.2% | [6] 103% | [7] 97.7% | [8] 90.7%

COc1ccc(-n2c(-c3ccc(Br)cc3)c[n+]3c2CCc2ccccc2-3)cc1
inactive: [1] 32.4% | [5] 22.1%
active: [2] 36.3% | [6] 96.4% | [7] 65% | [8] 73%

CCN(CC)c1ccc(/C=N/NC(=O)c2cccc(S(=O)(=O)N3CCOCC3)c2)c(O)c1
active: [1] 60% | [2] 61.7% | [5] 79.2% | [6] 96.4% | [7] 82.6% | [8] 64.8%

COc1ccc(-c2n(CC(=O)OC3CC(C)CCC3C(C)C)c3ccccc3[n+]2C)cc1 (configuration not stated)
active: [1] 57.5% | [2] 61.3% | [5] 59.1% | [6] 110% | [7] 79.5% | [8] 92.9%

COC1C(=O)CCC2(CO2)C1(O)C1(C)OC1CC=C(C)C (configuration not stated)
inactive: [1] 39.3% | [7] 39.6%
active: [2] 40.8% | [5] 33.8% | [6] 43% | [8] 42%

c1ccc(C[n+]2cccc3c4ccccc4ccc32)cc1
inactive: [1] 32.6%
active: [2] 54.8% | [5] 41.7% | [6] 83.4% | [7] 74.3% | [8] 70.4%

CCOC(=O)c1sc(N(Cc2ccccc2)C(=O)COC(=O)c2ccc(O)cc2)nc1C
inactive: [5] -92.1%
active: [1] 69.3% | [2] 37.4% | [6] 55.2% | [7] 61.2% | [8] 37.1%

N#CC(c1cccc(Cl)c1)c1ccc2c(C(F)(F)F)cc(C(F)(F)F)nc2n1 (configuration not stated)
active: [1] 59.4% | [2] 84% | [5] 82.3% | [6] 107% | [7] 95.5% | [8] 88.9%

CCOc1ccc(-n2c(-c3ccccc3)c[n+]3c2CCCCC3)cc1
active: [2] 52.4% | [5] 29.9% | [6] 90.5% | [7] 72.3% | [8] 66.2%
inactive: [1] 28.7%

CN(c1ccccc1)S(=O)(=O)c1cccc(C(=O)OCC(=O)Nc2ccc(C(N)=O)cc2)c1
inactive: [1] 6.76% | [2] -5.87% | [5] 16.5% | [6] 1.26% | [7] 10% | [8] -16.3%
